Here are results for 40 compounds from PubChem BioAssay (NCI).

Compounds without any hit were thinned out: in the full panel of roughly 83,000, 20% have a hit.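 Cells were grown in 96-well plates and exposed to the test compound at a single concentration for 48 hours; results are reported as percent growth, with values below 10 considered active.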 Values without a mark were called inactive. Activity calls are given as the source filed them.

For the assay, the system named is SK-OV-3 ovarian. The experiment in a line: NCI-60 one-dose screen, 48 h (100 = growth as untreated, 0 = no growth, -100 = all killed). As to conditions: 10 µM unless noted. The procedure:
Growth inhibition of the SK-OV-3 human tumor cell line is measured as a screen for anti-cancer activity. Cells are grown in 96 well plates and exposed to the test compound for 48 hours. Compounds are tested at a single concentration, which is 10^-5 M for most compounds. The reported endpoint is percent growth (GI% or GIPRCNT), where numbers from 0 - 100% represent growth inhibition, and numbers from -100% - 0 represent cell death. For example, a value of 40 represents 60% growth inhibition. A value of 0 means no net growth occurred over the course of the experiment. A value of -40 indicates 40% of cells at the beginning of the experiment died by the end of the experiment. A value of -100 means all cells are dead at the end of the experiment.
NCI-60 Human Tumor Cell Lines Screen was performed using the standard one-dose NCI protocol, which is described in more detail at https://dtp.cancer.gov/discovery_development/nci-60/default.htm.
Compounds with GIPRCNT values below 10 were considered active. Activity score was based on GIPRCNT using the following formula: […]
Score is 0 for GIPRCNT values of 100 or above, 50 for GIPRCNT values of 0, and 100 for GIPRCNT values of -100.
Turning to `Cc1sc2ncnc(Sc3nc4ccccc4[nH]3)c2c1C`, the growth is -23.1% (active).

On to `O=C(CCc1nnc2sc(COc3ccccc3)nn12)c1nc2ncccc2[nH]1`, for which the growth was 94.7%.

As to `CCCCCCn1c(=N)n(CC(O)COc2cccc(C)c2)c2ccccc21` (stereo not given), the growth is 37.3%.

For `CCOC(=O)C1=CN(C)C=C(C(=O)OCC)C1c1cc(Br)c(OCC)c(OC)c1`, the growth was 86.4%.

For the compound `CC(=S)NC(=O)C(=O)/C=C1/NC(=O)C(=O)S1`, the growth was 122%.

For the compound `CCOC(=O)C1=C(C)N=c2s/c(=C\c3cc(Cl)ccc3O)c(=O)n2C1c1ccc(OC)cc1` (stereo not given), the growth was 104%.

With `COc1cc(NC(=O)CCSc2nc3ccccc3c(=O)n2CCc2ccccn2)cc(OC)c1OC`, the growth is 78.9%.

Take `C[n+]1c2ccccc2nc2ccc(NCCO)cc21`: the growth was 112%.

For the compound `O=C(COc1cc(O)c2c(=O)cc(-c3ccccc3)oc2c1)Nc1ccccc1C(F)(F)F`, the growth is 44.1%.

For `COc1ccc(/C=C/C(=O)c2ccc3cc(OC)c(OC)cc3c2)cc1OC`, the growth is 63.3%.

As for `O=c1oc2ccc(Br)cc2c(=O)n1-c1ccc(F)cc1F`, the growth is -10.9% (active).

Turning to `Cc1ccc(C(=O)c2oc3ccc4c(C)cc(=O)oc4c3c2C)cc1`, the growth was 46.9%.

In the case of `O=c1oc2ccc(Br)cc2c(=O)n1-c1ccc(I)cc1F`, the growth was 6.53% (active).

Consider `CSc1nc2c(c(=O)n1C)N=C1c3ccccc3C(=O)C1C(c1ccccc1)N2` (stereo not given), for which the growth was 72.4%.

Turning to `CC(C)[C@H](NC(=O)Cn1cc(C(=O)O)nn1)C(=O)O`, the growth was 106%.

In the case of `O=C(Nc1ccccc1O)c1ccc(-c2ccc(Cl)cc2Cl)o1`, the growth was 94.5%.

With `CN(CCc1ccccc1)C(=S)N(C(=O)c1ccc([N+](=O)[O-])cc1)c1ccc(Cl)cc1`, the growth is 102%.

Take `Oc1c(C(Nc2ccccn2)c2cccc(Oc3ccccc3)c2)ccc2cccnc12` (stereo not given): the growth was -90.1% (active).

With `CCOC(=O)c1c2c(n3cccc(Cl)c13)C(=O)c1ncccc1C2=O`, the growth is 54.4%.

On to `Nc1cccc(Nc2cc(S(=O)(=O)O)c(N)c3c2C(=O)c2ccccc2C3=O)c1`, for which the growth was 88.6%.

In the case of `COc1ccc(/C=C/C(=O)c2c(C)nc3ccccc3c2/C=C/c2ccccc2)c(OC)c1`, the growth is 94.3%.

As for `CC1CCCCN1CCCNC(=O)c1ccc2c(c1)sc1nc(-c3ccc(F)cc3)cn12` (stereo not given), the growth is 99.7%.

For the compound `COc1ccc(Nc2nc(N/N=C/c3ccc(O)cc3)nc(Nc3ccc([N+](=O)[O-])cc3)n2)cc1`, the growth was 112%.

Turning to `COc1ccc(C2C3=C(COC3=O)N(CCO)c3cc4c(cc32)OCCO4)cc1` (stereo not given), the growth is 86.5%.

As to `O=C1NC(=S)NC(=O)C1=Cc1cn(Cc2cn(Cc3cccc4ccccc34)nn2)c2ccccc12`, the growth is 111%.

Regarding `Nc1nonc1-n1nncc1-c1cccnc1`, the growth is 104%.

In the case of `CCOC(=O)c1cc2c(n1Cc1ccccc1OC)-c1oncc1CCC2`, the growth is 24.2%.

For the compound `COC(=O)[C@@H]1CCCN1C(=O)[C@H]1CCCN1C(=O)[C@@H](Cc1c[nH]c2ccccc12)NC(=S)Nc1cc(C(F)(F)F)cc(C(F)(F)F)c1`, the growth was 69.6%.

On to `CCN(CC)c1cc(C)c2cc(NC(=O)c3cccc(OC)c3)ccc2n1`, for which the growth was 104%.

Consider `COc1ccc(/C=C2\SC(=Nc3ccccc3)NC2=O)cc1`, for which the growth is -54.1% (active).

As to `O=C1c2ccccc2C(=O)c2c1ccc1[nH]c(CCl)nc21`, the growth is 37.6%.

`C#CCn1cc(C=C2C(=O)NC(=O)NC2=O)c2cc(Cl)ccc21`: the growth was 112%.

Take `O=C(Nc1ccc(Br)cc1F)c1cc(Cl)ccc1O`: the growth is -7.14% (active).

For the compound `COc1cc(-c2c3c(c(Br)n2Cc2ccccc2)-c2nc(N)sc2CC3)cc(OC)c1OC`, the growth is 107%.

As for `CCOC(=O)C(CC(=O)O)=C(C(=O)OCC)C(=O)OCC`, the growth was 110%.

Take `O=C(N/N=C/c1ccccc1O)C(=O)Nc1ccc(F)cc1`: the growth is 59.1%.

`COc1c2ccoc2c(/C=C/C=O)c2oc(-c3ccccc3)cc(=O)c12`: the growth is 96.3%.

On to `N#CC(C#N)=Cc1c(-c2ccccc2)[nH]c2ccccc12`, for which the growth was 25.3%.

Consider `NC(=O)CSc1nc(-c2ccc(F)cc2)cc(-c2ccco2)n1`, for which the growth is 102%.

For `O=C(CN1C(=O)/C(=C\c2ccc(Cl)cc2)SC1=S)Nc1ncc(Cc2ccc(Cl)cc2)s1`, the growth was 104%.
